# In a collection of fitness landscapes (doi:10.1126/science.1257360):
# Whole data set: some 140,000 sequences, median “enrichment ratio after two sorts for PhoP signalling” near 0, cut for the highest 2% near 11. Only a selection was taken, and the highest values are over-represented in it overall.
# B1: PhoQ; a variant is named by its letters at X, in order, P23837 (parent)
# chain: MKKLLRLFFPLSLRVRFLLATAAVVLVLSLAYGMVALIGYSVSFDKTTFRLLRGESNLFYTLAKWENNKLHVELPENIDKQSPTMTLIYDENGQLLWAQRDVPWLMKMIQPDWLKSNGFHEIEADVNDTSLLLSGDHSIQQQLQEVREDDDDAEMTHSVAVNVYPATSRMPKLTIVVVDTIPVELKSSYMVWSWFIYVLSANLLLVIPLLWVAAWWSLRPIEALAKEVRELEEHNRELLNPATTRELTSLVRNLNRLLKSERERYDKYRTTLTDLTHSLKTPLXXLQXXLRSLRSEKMSVSDAEPVMLEQISRISQQIGYYLHRASMRGGTLLSRELHPVAPLLDNLTSALNKVYQRKGVNISLDISPEISFVGEQNDFVEVMGNVLDNACKYCLEFVEISARQTDEHLYIVVEDDGPGIPLSKREVIFDRGQRVDTLRPGQGVGLAVAREITEQYEGKIVAGESMLGGARMEVIFGRQHSAPKDE
# Variants of: B1
# Assay: enrichment ratio after two sorts for PhoP signalling (ratio (wild type AVST 3.29)); higher = more functional
# Conditions: with PhoP (E. coli)
row,Variant,enrichment ratio
1,YSQQ,≤ 0.25
2,PRCN,≤ 0.25
3,RSCH,≤ 0.25
4,DCRN,≤ 0.25
5,MFPC,≤ 0.25
6,YLTE,≤ 0.25
7,NVTL,≤ 0.25
8,MMTL,13.2
9,WITL,0.966
10,MATL,7.59
11,METL,3.99
12,TSTL,20.7
13,FVLT,≤ 0.25
14,WYAY,≤ 0.25
15,KNFK,≤ 0.25
16,MYGA,≤ 0.25
17,GWFA,≤ 0.25
18,RSRM,≤ 0.25
19,KCLN,≤ 0.25
20,GCLS,19.3
21,GCLT,6.49
22,GCLA,6.8
23,GCNL,≤ 0.25
24,GCLN,11.5
25,VRSC,≤ 0.25

row,Variant,enrichment ratio
1,YKWM,≤ 0.25
2,TGSC,20.2
3,NGSC,≤ 0.25
4,FFSC,≤ 0.25
5,QGSC,12
6,GGSC,9.93
7,FVSC,≤ 0.25
8,FEYD,≤ 0.25
9,FCVK,≤ 0.25
10,ESKA,≤ 0.25
11,NEVN,≤ 0.25
12,VAFL,3.05
13,WLWC,≤ 0.25
14,QCWI,37.7
15,QCNL,≤ 0.25
16,QCWL,13.1
17,QCDS,≤ 0.25
18,GGWL,≤ 0.25
19,QCGD,≤ 0.25
20,VIGT,≤ 0.25
21,IMSW,≤ 0.25
22,VELA,≤ 0.25
23,VLWG,≤ 0.25
24,VLWH,≤ 0.25
25,VEWH,13.7

row,Variant,enrichment ratio
1,VRWH,≤ 0.25
2,VRWG,≤ 0.25
3,VEWI,12.2
4,VEWS,2.49
5,VEWG,18.1
6,PTWI,≤ 0.25
7,FAIR,≤ 0.25
8,IVHI,≤ 0.25
9,MQLF,2.66
10,IWYQ,≤ 0.25
11,ATSW,1.32
12,HLTG,1.04
13,SALG,15.9
14,KCLG,≤ 0.25
15,QCLG,2.4
16,GCLG,14.9
17,SPLG,≤ 0.25
18,NALG,0.397
19,KALG,≤ 0.25
20,STLG,14.5
21,PWLG,≤ 0.25
22,PTLG,≤ 0.25
23,SCLG,12.6
24,SWLG,≤ 0.25
25,WEVH,≤ 0.25

row,Variant,enrichment ratio
1,HANP,≤ 0.25
2,NMEQ,≤ 0.25
3,ILFS,≤ 0.25
4,QRWI,≤ 0.25
5,ISPF,≤ 0.25
6,CVQT,≤ 0.25
7,SYLG,9.61
8,SGLG,15.5
9,FDLG,≤ 0.25
10,FQLG,16.7
11,TGLG,10.1
12,NGLG,≤ 0.25
13,KQLG,≤ 0.25
14,DPLG,≤ 0.25
15,WQLG,≤ 0.25
16,EQLG,≤ 0.25
17,SQLG,19.1
18,TQLG,16.7
19,GAQK,≤ 0.25
20,NGQA,≤ 0.25
21,VMKG,≤ 0.25
22,ILNQ,≤ 0.25
23,DMSW,≤ 0.25
24,TCQW,≤ 0.25
25,LQMI,≤ 0.25

row,Variant,enrichment ratio
1,MMFL,≤ 0.25
2,HDFE,≤ 0.25
3,WLYA,≤ 0.25
4,SFLG,10.9
5,SELG,25.3
6,MQLA,≤ 0.25
7,KYLG,≤ 0.25
8,MQWG,4.64
9,MQLG,22
10,LEAH,0.895
11,TEQC,9.21
12,FELK,≤ 0.25
13,FTPI,≤ 0.25
14,MFEY,≤ 0.25
15,WMWW,≤ 0.25
16,TSSG,14.4
17,PGSG,≤ 0.25
18,KQSG,≤ 0.25
19,PFSG,≤ 0.25
20,TTSG,19.5
21,HFSG,≤ 0.25
22,TGSG,16.4
23,NSSG,≤ 0.25
24,KSSG,≤ 0.25
25,YTSG,≤ 0.25

row,Variant,enrichment ratio
1,TFSG,13.9
2,GGSG,≤ 0.25
3,MWFY,≤ 0.25
4,SQPK,≤ 0.25
5,VRWV,≤ 0.25
6,SYQC,≤ 0.25
7,RTQR,≤ 0.25
8,TVSG,20.3
9,GVSG,7.26
10,GISG,8.5
11,GNSG,13.2
12,HCSG,≤ 0.25
13,SPSG,≤ 0.25
14,WDLS,≤ 0.25
15,DAKY,≤ 0.25
16,NIQR,≤ 0.25
17,APLG,≤ 0.25
18,AHLG,6.95
19,ADLG,3.46
20,AFTG,5.35
21,NHLG,≤ 0.25
22,SHLG,10.8
23,AFFG,≤ 0.25
24,AILG,15.7
25,KKLG,≤ 0.25

row,Variant,enrichment ratio
1,AQLG,18.8
2,AFLG,15.7
3,THLG,14.4
4,MEPF,≤ 0.25
5,WCFV,≤ 0.25
6,GSFI,≤ 0.25
7,RMTQ,≤ 0.25
8,YEWD,≤ 0.25
9,LWMC,≤ 0.25
10,QNWS,8.87
11,PPKF,≤ 0.25
12,WPCT,≤ 0.25
13,SLTH,5.18
14,NKDQ,≤ 0.25
15,FHGD,≤ 0.25
16,NMLG,≤ 0.25
17,ATLG,12.3
18,FSLG,8.53
19,TMLG,11.6
20,DMLG,≤ 0.25
21,VRLG,≤ 0.25
22,TTLG,10.6
23,YTLG,6.93
24,ASLG,18.2
25,RQGG,≤ 0.25

row,Variant,enrichment ratio
1,RQFP,≤ 0.25
2,PNPW,≤ 0.25
3,RIWK,≤ 0.25
4,NTQW,≤ 0.25
5,QDPH,≤ 0.25
6,RWEP,≤ 0.25
7,STTN,19.3
8,KYTN,≤ 0.25
9,THTN,4.21
10,WITN,≤ 0.25
11,GHTN,12.9
12,SQTN,8.46
13,VLTN,≤ 0.25
14,AMTN,27.1
15,DMTN,≤ 0.25
16,NMTN,≤ 0.25
17,TMTN,13.4
18,VHTN,≤ 0.25
19,YVCF,0.805
20,PGGT,≤ 0.25
21,RGRC,≤ 0.25
22,FMKW,≤ 0.25
23,TWYE,≤ 0.25
24,YSAH,≤ 0.25
25,HNNM,≤ 0.25

row,Variant,enrichment ratio
1,QGTS,≤ 0.25
2,KFTN,≤ 0.25
3,VCTN,≤ 0.25
4,TETN,24.4
5,GTTN,≤ 0.25
6,TCTN,22.5
7,YTTN,≤ 0.25
8,NETN,≤ 0.25
9,ATTN,20.6
10,DETN,≤ 0.25
11,KCTN,≤ 0.25
12,SPTN,≤ 0.25
13,SVTN,16.4
14,RCRT,≤ 0.25
15,YSIQ,≤ 0.25
16,WKRH,≤ 0.25
17,LAIW,≤ 0.25
18,NWSE,≤ 0.25
19,LYIV,≤ 0.25
20,WHIR,≤ 0.25
21,YPIA,≤ 0.25
22,GPAN,≤ 0.25
23,AKTN,≤ 0.25
24,AITN,22.4
25,KSTN,≤ 0.25

row,Variant,enrichment ratio
1,FIQE,≤ 0.25
2,GTVS,≤ 0.25
3,GTMI,≤ 0.25
4,GIVI,6.54
5,GCVI,≤ 0.25
6,GNMI,46.4
7,GIFA,≤ 0.25
8,GYMI,≤ 0.25
9,GNVI,14.7
10,GIGD,≤ 0.25
11,GIMI,25.7
12,EHCK,≤ 0.25
13,DQHH,≤ 0.25
14,AQEG,≤ 0.25
15,LKYY,≤ 0.25
16,FGWK,≤ 0.25
17,SEER,≤ 0.25
18,RPGL,≤ 0.25
19,QLNH,≤ 0.25
20,QENH,70.4
21,QQSH,≤ 0.25
22,QQNH,12.7
23,QQNS,8.87
24,QPNH,≤ 0.25
25,HNFM,≤ 0.25

row,Variant,enrichment ratio
1,KEFR,≤ 0.25
2,THMP,≤ 0.25
3,HPVY,≤ 0.25
4,MNCR,≤ 0.25
5,RSFL,≤ 0.25
6,YTFQ,≤ 0.25
7,AIQM,≤ 0.25
8,TITM,17.6
9,TINS,9.25
10,TIGM,21.8
11,TIQM,48.5
12,RIQM,≤ 0.25
13,TIYM,2.83
14,TICK,1.1
15,TINM,15.1
16,TINY,≤ 0.25
17,TIWM,≤ 0.25
18,TIPM,≤ 0.25
19,PGVE,≤ 0.25
20,FAIN,0.294
21,WTRP,≤ 0.25
22,TKVF,3.68
23,ANGQ,≤ 0.25
24,SYDT,≤ 0.25
25,PICE,≤ 0.25

row,Variant,enrichment ratio
1,LWID,≤ 0.25
2,FPRV,≤ 0.25
3,TRYF,≤ 0.25
4,GPCS,≤ 0.25
5,NCLV,1.12
6,AACE,6.4
7,KACV,≤ 0.25
8,AACV,16.2
9,AACI,12.2
10,ANCV,3.79
11,AAAI,1.63
12,AACA,7.7
13,AANL,≤ 0.25
14,AACS,17.3
15,AACK,≤ 0.25
16,AACL,11.3
17,IACL,≤ 0.25
18,NQPV,≤ 0.25
19,KGDN,≤ 0.25
20,WHVG,≤ 0.25
21,HKAD,≤ 0.25
22,LHMM,≤ 0.25
23,SKQW,≤ 0.25
24,QCCL,≤ 0.25
25,LETR,≤ 0.25

row,Variant,enrichment ratio
1,DAMY,≤ 0.25
2,MRVV,≤ 0.25
3,ASVY,2.98
4,ASTD,≤ 0.25
5,ASHQ,≤ 0.25
6,ASMQ,29.9
7,ASRL,≤ 0.25
8,KSVV,≤ 0.25
9,ASVL,16.7
10,ASVT,15.2
11,ASVK,0.907
12,ASVA,4.82
13,ASVV,14.5
